Measurements as given in PubChem BioAssay AID485270 (The Scripps Research Institute Molecular Screening Center, 2010).
The whole screen tested about 330,000 compounds, of which about 5,800 (1.8%) were called active. No stated cut-off is given here; in the data, active means inhibition mostly above about 38% (no sharp cut-off); inactive means mostly below about 40%. For the sample, actives were picked, then their nearest neighbours and some compounds at random.

These compounds were tested against Orexin/Hypocretin receptor type 1 (Homo sapiens) (UniProt O43613) (assay: blocks the human orexin 1 receptor (AID 485270;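 further: 0% = agonist challenge alone and 100% = reference antagonist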)). Conditions: OX1R-expressing cells, FRET antagonist read-out; at 6.6 µM; hits give high values.
Chain of Orexin/Hypocretin receptor type 1 (Homo sapiens) (O43613 whole entry, looked up): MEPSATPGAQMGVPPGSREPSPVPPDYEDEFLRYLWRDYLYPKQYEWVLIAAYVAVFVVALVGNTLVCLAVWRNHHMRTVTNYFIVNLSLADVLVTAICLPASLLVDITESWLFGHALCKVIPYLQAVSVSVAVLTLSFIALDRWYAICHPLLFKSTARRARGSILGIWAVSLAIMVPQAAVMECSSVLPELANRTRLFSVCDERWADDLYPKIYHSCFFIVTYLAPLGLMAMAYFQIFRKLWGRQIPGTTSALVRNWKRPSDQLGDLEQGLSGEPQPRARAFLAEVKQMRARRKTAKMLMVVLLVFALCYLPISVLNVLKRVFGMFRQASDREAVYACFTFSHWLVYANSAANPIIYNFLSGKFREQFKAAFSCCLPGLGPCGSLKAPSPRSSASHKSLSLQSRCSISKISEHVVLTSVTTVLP
In the case of `Cc1ccc(C)c(N2CCN(C(=O)CCc3nc(-c4cccc(C(F)(F)F)c4)no3)CC2)c1`, the inhibition is reported as 5.16% (inactive).
In the case of `COc1ccc(-c2cc(C(=O)N(C)Cc3ccccc3)c3ccccc3n2)cc1`, the inhibition is reported as 1.22% (inactive).
With `CCCCNC(=O)C(C)N(CCN(C)C)C(=O)CCCCCN1C(=O)NC(c2ccc(Cl)cc2)C(C(=O)OCc2ccccc2)=C1C` (stereo unspecified) the inhibition was 7.69% (inactive).
`COCCNC(=S)N/N=C/c1c(C)[nH]c2ccccc12` was tested, and the inhibition was 9.28% (inactive).
With `Cc1c(C(=O)OCC(=O)N(CCC#N)c2ccccc2)oc2c1ccc1ccccc12` the inhibition was 60.1% (active).
`Cc1ccsc1C(=O)OCC(=O)NCCc1ccccc1` was tested, and the inhibition was 1.76% (inactive).
For `CC1CC(=NNC(=O)C2COc3ccccc3O2)CC(C)(C)C1` (stereo unspecified), the inhibition was 5.91% (inactive).
For `CCN(C(=O)COC(=O)c1ccccc1O)c1cccc2ccccc12`, the inhibition was 4.23% (inactive).
With `COc1ccc(-c2noc(CCCC(=O)NC3CCCC3)n2)cc1OC` the inhibition was 14.1% (inactive).
For `O=C(Nc1cc(S(=O)(=O)Nc2ccc(Cl)cc2)ccc1O)c1ccc(F)cc1F`, the inhibition was 8.71% (inactive).
`CN(C(=O)CSc1cccc[n+]1[O-])C1CCCCC1` was tested, and the inhibition was 1.33% (inactive).
In the case of `C[C@H](CO)N1C[C@H](C)[C@@H](CN(C)S(=O)(=O)c2ccc(F)cc2)Oc2ccc(NC(=O)CCC(F)(F)F)cc2C1=O`, the inhibition is reported as 9.27% (inactive).
In the case of `COc1ccc(-c2nc3cnccn3c2NC2CCCCC2)cc1-c1cccc(Cl)c1`, the inhibition is reported as 14.3% (inactive).
With `O=C(COC(=O)c1ccccc1O)NCc1ccco1` the inhibition was 9.75% (inactive).
With `O=C(COC(=O)COc1cccc(F)c1)NCC1CCCCC1` the inhibition was 4.71% (inactive).
For `COc1ccc(NC(=O)C2COc3ccccc3O2)cc1` (stereo unspecified), the inhibition was 3.74% (inactive).
`COc1ccc(/C=C/C(=O)Nc2ccc(C34CC5CC(CC(O)(C5)C3)C4)cc2)cc1OC` was tested, and the inhibition was 18.9% (inactive).
In the case of `Cc1scc(C(=O)NNC(=S)NCc2ccccc2)c1C`, the inhibition is reported as 11.1% (inactive).
With `Cc1ccc(NC(=O)Cn2cnc3c(OCc4ccccc4)ncnc32)cc1C` the inhibition was 6.27% (inactive).
For `COc1ccc(Br)cc1CN(C)C(=O)C1CC(=O)N(C2CCCC2)C1` (stereo unspecified), the inhibition was 8.23% (inactive).
For `CC(=O)Nc1ccc(S(=O)(=O)N2CCN(c3ccc([N+](=O)[O-])c(NCCN4CCOCC4)c3)CC2)cc1`, the inhibition was 24.8% (inactive).
`CC(=O)N1CCCc2cc(S(=O)(=O)N3CCCC(C(=O)NCc4ccc(Cl)cc4)C3)ccc21` (stereo unspecified) was tested, and the inhibition was 10.5% (inactive).
`COC(=O)Cn1c(O)c(N=NC(=O)OC)c2ccccc21` was tested, and the inhibition was 41.9% (inactive).
In the case of `CCOC(=O)CSC1=N/C(=C/c2ccc(-n3cncn3)cc2)C(=O)N1C(C)=O`, the inhibition is reported as 64.5% (active).
For `COc1cccc(/C=N/Nc2cc(C)nc(-c3ccccc3O)n2)c1O`, the inhibition was 107% (active).
With `COc1ccc2oc(=O)c(C(=O)N3CCCC3)cc2c1` the inhibition was 0.49% (inactive).
For `O=C(Nc1ccc(-n2cccn2)cc1)C1CCN(Cc2ccsc2)CC1`, the inhibition was -0.73% (inactive).
With `CSc1ccccc1OCc1cc(C(=O)N2C[C@H]3CC[C@H]2C3)no1` the inhibition was 38.3% (inactive).
For `COc1ccccc1-c1sc2ccccc2c1C#CC1(O)CCCCC1`, the inhibition was 6.27% (inactive).
For `Cc1nn(-c2ccc([N+](=O)[O-])cc2)c(N)c1-c1ccccc1`, the inhibition was 62.8% (active).
For `Cc1cc([N+](=O)[O-])ccc1NC1CCCC1`, the inhibition was 10.2% (inactive).
For `C=CCSc1nnc2c(n1)-c1cccc3cccc-2c13`, the inhibition was 56.6% (active).
`C=CCn1c(SCC(=O)Nc2nc3ccccc3s2)nnc1-c1ccccc1O` was tested, and the inhibition was 53% (active).
`CC(Sc1nncn1C)C(=O)NCCC1=CCCCC1` (stereo unspecified) was tested, and the inhibition was 5.26% (inactive).
`O=C(CNC(=O)c1ccccc1)Oc1ccc([N+](=O)[O-])cc1` was tested, and the inhibition was 19.6% (inactive).
In the case of `CCn1c(O)c2ccc(C(=O)N=NC(=O)c3cccnc3)cc2c1O`, the inhibition is reported as 52.5% (active).
For `O=C(Nc1cccnc1Cl)c1cc(-c2cccc(Cl)c2)on1`, the inhibition was 11.7% (inactive).
`O=C(NCCN1C(=O)S/C(=C\c2cccnc2)C1=O)c1ccc(S(=O)(=O)N2CCCC2)cc1` was tested, and the inhibition was 41% (inactive).
`O=C(COC(=O)CN1C(=O)C2CCCCC2C1=O)Nc1ccc(F)c(F)c1F` (stereo unspecified) was tested, and the inhibition was 0.98% (inactive).
For `CC1(C)C/C(=N/Nc2ccc([N+](=O)[O-])cc2[N+](=O)[O-])C(C)(C)O1`, the inhibition was 7.54% (inactive).
In the case of `Cc1cccc(C)c1OC(=O)CSc1nnc(-c2ccccc2)o1`, the inhibition is reported as 27.6% (inactive).
In the case of `COc1ccc2oc(=O)c(C(=O)NCc3ccccn3)cc2c1`, the inhibition is reported as 95.3% (active).
With `Cc1ccc(C(=O)N2CCCC(c3ccccc3)=N2)cc1` the inhibition was 64.4% (active).
With `Cc1cccc(NS(=O)(=O)c2ccc(C)c(C(=O)NCc3cccnc3)c2)c1` the inhibition was 6.94% (inactive).
For `CCOC(=O)C1CCN(C(=O)CN2C(=O)NC(C)(c3ccc4cc(OC)ccc4c3)C2=O)CC1` (stereo unspecified), the inhibition was 9.95% (inactive).
For `COCc1ccc(C(=O)NC2CC(C)(C)Cc3c2cnn3-c2ccc(C)cc2)o1` (stereo unspecified), the inhibition was 34.1% (inactive).
For `Cc1ccc(S(=O)(=O)NNC(=O)Nc2cccc3ccccc23)cc1`, the inhibition was 21.8% (inactive).
For `COc1ccc(-c2noc(-c3cccc(OC)c3OC)n2)cc1OC`, the inhibition was 45.8% (active).
In the case of `COC(=O)[C@]1(C)N[C@H](CN(C)C(=O)c2ccc(C(C)(C)C)cc2)[C@@H]2C(=O)N(C)C(=O)[C@@H]21`, the inhibition is reported as 6.6% (inactive).
With `O=C(Nc1ccccc1F)c1ccc2c(c1)OCO2` the inhibition was 0.6% (inactive).
In the case of `COc1ccc(C(=O)COC(=O)CN2C(=O)C3CC=CCC3C2=O)c(OC)c1` (stereo unspecified), the inhibition is reported as 0.55% (inactive).
For `COc1cccc(CNC(C)C(=O)Nc2ccc(S(=O)(=O)N3CCCC3)cc2)c1` (stereo unspecified), the inhibition was 2.03% (inactive).
`COc1ccc(NC(=O)CS(=O)(=O)c2ccccc2)cc1` was tested, and the inhibition was -4.46% (inactive).
`CCC(=C/c1sc2ccc3ccccc3c2[n+]1C)/C=C1\Sc2ccc3ccccc3c2N1C` was tested, and the inhibition was 42.8% (active).
With `O=C(NCCc1c[nH]c2ccccc12)c1cc2ccccc2oc1=O` the inhibition was 1.13% (inactive).
In the case of `C=CC[C@H](CC(=O)N(CCO)Cc1ccccc1)C(=O)N[C@@H](COC(=O)[C@@H](CC=C)Cc1ccc(F)cc1)Cc1ccccc1`, the inhibition is reported as 10.8% (inactive).
